According to PubChem BioAssay (NCATS):
Where “and” joins values, the source holds several entries; their conditions need not be identical. Equal entries are not always repeated. Results filed as inconclusive are left out. Some structures have more than one record in an assay (separate samples or runs), and their calls can disagree. A number with no mark means an inactive call. Calls of active or inactive are those of the source. The call rests on the fitted dose curve; in most records, active means well fitted curve in the direction sought with a large enough effect; inconclusive means small, poorly fitted or top-dose-only effect, or another doubt; inactive means no such curve, though single readings can be large; an effect the other way counts as inactive or inconclusive.

How the values were obtained:
Tov112D = experiment: Primary qHTS to identify gynecologic anti-cancer compounds using libraries of approved drugs and bioactive compounds (AID 1345084); details: Gynecologic cancer cell panel viability, ATPlite luminescence, 48 h; series mostly up to 57.5 µM; further: nearly all actives have a fitted effect of over 55% in size
Outline: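 ATP-based viability (ATPlite), 1,000 cells/well, 16 h pre-incubation, 48 h compound at 37 C, 5% CO2, 15 min RT before read.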

[1] = Drug repurposing screens with cells derived from glioblastoma tumor samples (AID 1345199); details: GBM patient neurospheres viability, ATP luminescence, 48 h; further: nearly all actives have a fitted effect of over 40% in size; further: potency means the concentration at half of the fitted maximal effect
Outline: (§1)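 Four patient lines of CD133+ GBM neurospheres were screened at several concentrations; hits were retested in those lines plus three slower-growing GBM lines, using 48-hour treatment and ATP-based viability.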

astro = experiment: as above; details: viability, ATP luminescence, 48 h; series mostly up to 45.9 µM
Outline: as §1

[2] = at 45.9 µM (top of the series), tumour line B
[3] = at 45.9 µM (top of the series), tumour line D
[4] = at 46.1 µM (top of the series), tumour line C
On the % scale 0 is the no-effect control and ±100 the full control effect.

| Structure (SMILES) | Potency (Tov112D) | activity, negative = cell killing [1, 2] | activity, negative = cell killing [1, 3] | activity, negative = cell killing [1, 4] | Potency (astro) | Potency ([1]; tumour line A) | Potency ([1]; tumour line D) |
| --- | --- | --- | --- | --- | --- | --- | --- |
| CN(CC1(C)CCCO1)S(=O)(=O)c1ccc(Cl)c(S(N)(=O)=O)c1 (stereo not given) | inactive | -9.01% | -23.5% | 16.1% | inactive |  |  |
| C[N+]1(C)CCC(OC(=O)C(O)(c2ccccc2)C2CCCC2)C1 (stereo not given) | inactive |  | -7.1% | -3.15% and -15.3% | inactive | 11.2 µM (active) |  |
| CCOC(=O)NNc1nncc2ccccc12 | inactive | -5.14% | -7.16% | -13.4% | inactive |  |  |
| COc1cc(C(=O)OC(COCCC(C)C)CN2CCOCC2)cc(OC)c1OC (stereo not given) | inactive | -6.94% | -4.84% | -4.89% | inactive |  |  |
| C=CCOc1cc(Cl)ccc1C(=O)NCCN(CC)CC | inactive | -22.9% |  | 2.19% | inactive | 10 µM (active) |  |
| C[N+](C)(CCOc1ccccc1)Cc1cccs1 | inactive | -1.12% | -8.83% | -14.1% | inactive |  |  |
| CCCCNc1ccc(C(=O)OCCN(CC)CC)cc1 | inactive |  |  | -27.5% | inactive | 14.1 µM (active) | 14.1 µM (active) |
| OC[C@]1(O)OC[C@@H](O)[C@H](O)[C@@H]1O | inactive | 6.45% | -1.03% | 12.8% | inactive |  |  |
| CCc1cc(S(=O)(=O)O)c2cc(C(C)C)cccc1-2 | inactive | -10.8% | -10.6% | -1.11% | inactive |  |  |
| CC(=O)OC/C=C(C)/C=C/C=C(C)/C=C/C1=C(C)CCCC1(C)C | inactive | -7.14% | -23.4% | -13.6% | inactive |  |  |
| O=S(=O)(O)c1ccc2nc(-c3ccccc3)[nH]c2c1 | inactive | -3.28% | -9.15% | -23.9% | inactive |  |  |
| O=C(O)Cc1ccccc1Oc1ccc(Cl)cc1Cl | inactive | -7.43% | -9.2% | 1.53% | inactive |  |  |
| Cc1cccc(N(C)C(=S)Oc2ccc3c(c2)CCC3)c1 | inactive | -19.8% |  |  | inactive | 17.8 µM (active) | 20 µM (active) |
| O=C(O)/C=C(\CC(=O)O)C(=O)O | inactive | -11.5% | -18% |  | inactive | 20 µM (active) |  |
| Cn1cc(S(C)=O)c(=O)c2ccc(F)cc21 (stereo not given) | inactive | -9.03% | -4.06% | -1.4% | inactive |  |  |
| CC(=O)CC/C=C(\C)CC/C=C(\C)CC/C=C(\C)CCC=C(C)C | inactive | -12.4% | -10.7% | 4.26% | inactive |  |  |
| C[C@]12CCC(=O)C=C1CC[C@@H]1[C@@H]2[C@@H](O)C[C@@]2(C)[C@H]1CC[C@]2(O)C(=O)COC(=O)CCC(=O)O | inactive | -2.56% | -26.6% | -2.87% | inactive |  |  |
| CCOC(=O)c1ccc(OCCN2C[C@H](O)[C@@H](O)[C@H](O)[C@H]2CO)cc1 | inactive | 0.0726% | -4.04% | 1.63% | inactive |  |  |
| CCCCCOc1ccc(C2SC(=O)NC2=O)cc1OCC (stereo not given) | inactive | -6.4% | -4.3% | -14.2% | inactive |  |  |
| CC(CCc1ccc2c(c1)OCO2)NN (stereo not given) | inactive | -11.1% | -1.96% | -0.872% | inactive |  |  |
| CC(=O)Nc1ccc(S(=O)(=O)Nc2cc(C)on2)cc1 | inactive | 4.82% | -21% | -0.236% | inactive |  |  |
| CC1CC(=O)NN=C1c1ccc(NCC(C)(C)NCC(O)COc2cc(Cl)ccc2C#N)cc1 (stereo not given) | inactive | -23.3% | -27.2% |  | inactive | 1.78 µM (active) |  |
| CCCCCC[C@@H](CCC)C(=O)O | inactive | -11.8% | -7.11% | -6.46% | inactive |  |  |
